Results filed as inconclusive are left out. Entries that show only a call come without a potency. Calls of active or inactive are those of the source. The call rests on the fitted dose curve; in most records, active means well fitted cell-killing curve with a large enough effect in the repeat runs; inconclusive means weak or mixed curves, or effect the other way; inactive means flat fitted curve, though single readings scatter.
assay: qHTS assay to identify small molecule antagonists of the retinoid acid receptor (RAR) signaling pathway - cell viability counter screen (AID 1159551); settings: C3RL4 cells viability, ATP luminescence (CellTiter-Glo), 6 h; series mostly up to 92.4 µM; further: nearly all actives have a fitted effect of over 35% in size
Procedure, shortened: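 ATP-based viability, C3RL4 cells, 6 h at 37 C with 1 uM final retinol co-added after compound; luminescence read 30 min post CellTiter-Glo, RT.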

Row | Compound | Potency | activity change, negative = cytotoxicity
1 | CCOC(=O)c1cccnc1 | inactive | 
2 | CCn1cc(C(=O)O)c(=O)c2cnc(N3CCNCC3)nc21 | inactive | 
3 | CC(C)(CO)[N+](=O)[O-] | inactive | 
4 | CC[N+]1(CC)CCC(=C(c2ccccc2)c2ccccc2)C1C (stereo not given) | inactive | 
5 | CCCCC(CC)COC(=O)CCCCCCCCC(=O)OCC(CC)CCCC (stereo not given) | inactive | 
6 | CCCCCCCN | inactive | 
7 | CC/C=C\CCOC(=O)CC | inactive | 
8 | Nc1ncn([C@H]2C[C@H](O)[C@@H](CO)O2)c(=O)n1 | inactive | 
9 | N=c1ccn2c(n1)O[C@H]1[C@H](O)[C@@H](CO)O[C@H]12 | inactive | 
10 | Cc1cccc(C)c1NC(=O)CN(CC(=O)O)CC(=O)O | inactive | 
11 | CC(CC=O)c1ccccc1 (stereo not given) | inactive | 
12 | C1CCCNCCC1 | inactive | 
13 | COc1ccc(C(=O)N2CCN(CC(=O)N3CCOCC3)CC2)cc1 | inactive | 
14 | O=C(CS)Nc1ccccc1 | inactive | 
15 | Cc1ccc(N=Nc2c(O)c(C(=O)O)cc3ccccc23)c(S(=O)(=O)O)c1 | inactive | 
16 | NCC(=O)CCC(=O)O | inactive | 
17 | CN(C)CCN(Cc1ccccc1)c1ccccn1 | inactive | 
18 | CN1Cc2cc(C(=O)N3CCC(C4CCNCC4)CC3)ccc2NC(CC(=O)O)C1=O (stereo not given) | inactive | 

Row | Compound | Potency | activity change, negative = cytotoxicity
19 | CC(CSC(=O)c1ccccc1)C(=O)N1C[C@@H](Sc2ccccc2)C[C@H]1C(=O)O (stereo not given in full) |  | -2.34% [at 19 µM] (inactive)
20 | CCCCCCCCCOS(=O)(=O)O | inactive | 
21 | CC(=O)c1cccc([N+](=O)[O-])c1 | inactive | 
22 | CN(C)C(=O)NC1(c2ccccc2)CCN(CC[C@@]2(c3ccc(F)c(F)c3)CN(C(=O)c3ccccc3)CCO2)CC1 | inactive | 
23 | CCCCC(CC)CN1C(=O)C2C3C=CC(C3)C2C1=O (stereo not given) | inactive | 
24 | CC(C)(COC(=O)c1ccccc1)COC(=O)c1ccccc1 | inactive | 
25 | CCN(CC)CCNc1ccc(CNC=O)c2sc3ccc(OC)cc3c(=O)c12 | inactive | 
26 | c1cc(CCCc2ccncc2)ccn1 | inactive | 
27 | O=C(Cl)c1cc(C(=O)Cl)cc(C(=O)Cl)c1 | inactive | 
28 | Cn1c(=O)cc(Oc2ccc(F)cc2F)c2cnc(NCC(C)(C)O)nc21 | inactive | 
29 | O=C(O)c1ccc(-n2nc(-c3ccccc3O)nc2-c2ccccc2O)cc1 | inactive | 
30 | CC1=CC=C(C(C)C)CC1 | inactive | 
31 | CCCCCC[C@@H](O)C/C=C\CCCCCCCC(=O)OC | inactive | 
32 | CC(=O)c1ccc2c(c1)N(CCCN1CCC(CCO)CC1)c1ccccc1S2 | inactive | 
33 | CN1CCN(C(c2ccccc2)c2ccccc2)CC1 | inactive | 
34 | NCCCN1CCOCC1 | inactive | 
35 | OC[C@H]1O[C@@H](OCCc2ccc(O)cc2)[C@H](O)[C@@H](O)[C@@H]1O | inactive | 
